The text below walks through data of PubChem BioAssay (NCATS).

The target of test [1] is Phospholipid hydroperoxide glutathione peroxidase GPX4 (Homo sapiens) (UniProt P36969). Kind of test: Primary qHTS Assay for Inhibitors of Recombinant Selenoprotein Glutathione Peroxidase 4 (GPX4) (AID 1845192). Further: nearly all actives have a fitted effect of over 65% in size. Further: potency means the concentration at half of the fitted maximal effect. A digest of the protocol: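 qHTS, GR-coupled: GPX4 200 nM + cpd 30 min RT → GSH 1 mM, NADPH 0.5 mM, GR 100 nM → CHP 0.5 mM start; fluor 340/450 at t0 and t15 min; no-enzyme wells as control.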

Test [2] addresses Luciferin 4-monooxygenase (Photinus pyralis) (UniProt P08659). Kind of test: Primary firefly luciferase (FLuc) qHTS assay for identification of artifact compounds. (AID 1845220). Further: nearly all actives have a fitted effect of over 60% in size. Further: potency means the concentration at half of the fitted maximal effect. A digest of the protocol:
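In this counter-screen for luciferase artifacts, test compounds met substrate (10 uM each luciferin and ATP) before 10 nM enzyme started the reaction. Light output was measured 5 min later.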

The nature of test [3]: Primary fluorescence-based thiol-reactive (MSTI) qHTS assay for identification of artifact compounds. (AID 1845221). Further: nearly all actives have a fitted effect of over 65% in size. Further: potency means the concentration at half of the fitted maximal effect. The gist of the method:
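First, 4 uM MSTI in 2% DMSO/PBS pH 7.4 was dispensed; next, compounds were added; then plates sat 1 h at room temperature without light. Finally, emission at 598 nm was recorded.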

Test [4] concerns Nanoluciferase (engineered Oplophorus gracilirostris luciferase). Kind of test: Primary Nanoluciferase (NLuc) qHTS assay for identification of artifact compounds. (AID 1845222).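 Further: NLuc secreted into diluted conditioned medium of S16 cells; series mostly up to about 54 µM.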 A digest of the protocol: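 Using secreted nanoluciferase in S16 culture medium (0.22 um filtered, 1:55 dilution), compounds were preincubated 15 min at RT. Signal was generated with Nano-Glo reagent (1:100) over 5 min.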

Test [5] is described as follows: Primary redox qHTS assay for identification of artifact compounds. (AID 1845223). The gist of the method: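 Redox-cycling detection via DTT (250 uM final) oxidation coupled to Amplex Red (25 uM)/HRP (250 mU/mL) in HBSS. 15 min preincubation plus 30 min after DTT, room temperature. Ex/Em 525/598 nm; 4-parameter Hill fit against DMSO and 10 uM DA3003.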
A short description of test [6]: Quantitative High-Throughput drug screen in 47 multiple myeloma cell lines against the NCATS MIPE library collection: Delta47_JCRB cell viability assay (AID 1918925; further: nearly all actives have a fitted effect of over 45% in size; further: potency means the concentration at half of the fitted maximal effect). The gist of the method:
(§1)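 Inhibition of cell viability is measured here. Each line was plated at 500 cells per well, treated with MIPE 4.0 drugs, kept 48 hours at 37C, then assayed for ATP content by CellTiter-Glo luminescence.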

Test [7] can be described thus: Quantitative High-Throughput drug screen in 47 multiple myeloma cell lines against the NCATS MIPE library collection: EJM_DSMZ cell viability assay (AID 1918926; further: nearly all actives have a fitted effect of over 30% in size; further: potency means the concentration at half of the fitted maximal effect). A digest of the protocol:
as §1

Test [8] can be described thus: Quantitative High-Throughput drug screen in 47 multiple myeloma cell lines against the NCATS MIPE library collection: FR4_PLB cell viability assay (AID 1918924; further: nearly all actives have a fitted effect of over 35% in size; further: potency means the concentration at half of the fitted maximal effect). A digest of the protocol: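 qHTS of the MIPE 4.0 collection: 500 myeloma cells/well, 48 h drug exposure at 37C in 5% CO2, then CellTiter-Glo for 5 min at room temperature before luminescence reading.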
Test [9] can be described thus: Quantitative High-Throughput drug screen in 47 multiple myeloma cell lines against the NCATS MIPE library collection: AMO1_DSMZ cell viability assay (AID 1918927; further: nearly all actives have a fitted effect of over 30% in size; further: potency means the concentration at half of the fitted maximal effect). The gist of the method:
as §1

Test [10] is described as follows: Quantitative High-Throughput drug screen in 47 multiple myeloma cell lines against the NCATS MIPE library collection: ARP1_JJKsccF8 cell viability assay (AID 1918928; further: nearly all actives have a fitted effect of over 40% in size; further: potency means the concentration at half of the fitted maximal effect). The gist of the method: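 CellTiter-Glo luminescence after 48 h exposure gives viability, scaled between DMSO-only (100%) and media-only (0%) controls. Library compounds are pinned onto 500 myeloma cells per well, incubated at 37C with 5% CO2.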

Molecules are shown by their SMILES. Inconclusive results are not listed. The source made the active and inactive calls. The call rests on the fitted dose curve; in most records, active means well fitted curve in the direction sought with a large enough effect; inconclusive means small, poorly fitted or top-dose-only effect, or another doubt; inactive means no such curve, though single readings can be large; an effect the other way counts as inactive or inconclusive.

Sequence of Phospholipid hydroperoxide glutathione peroxidase GPX4 (Homo sapiens) (P36969 whole entry, looked up): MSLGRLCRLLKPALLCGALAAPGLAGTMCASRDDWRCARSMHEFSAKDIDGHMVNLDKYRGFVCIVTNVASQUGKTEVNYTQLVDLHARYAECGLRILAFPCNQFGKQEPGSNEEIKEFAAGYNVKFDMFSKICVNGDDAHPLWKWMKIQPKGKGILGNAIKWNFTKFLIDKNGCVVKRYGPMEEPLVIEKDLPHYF

As to `Cn1c(N2CCCCS2(=O)=O)nc(C(=O)NCc2ccc(F)cc2)c(O)c1=O`, the Potency result in test [1], in test [2], in test [4], in [6] and in test [7] was “inactive” in each case. Further, the Potency in [3] was 1.34 µM (active). Further, the compound was classed as inactive in [5].
In the case of `Cc1nc(N)sc1-c1ccnc(Nc2ccc(N3CCOCC3)cc2)n1`, the Potency entry in [1] and in test [4] was “inactive” in each case. For the same compound, the Potency in [2] was 5.36 µM (active); in [3], 1.5 µM (active); in [8] it was 14.8 µM (active); in [6], 10.5 µM (active); in test [7], 18.7 µM (active); in test [9] it was 2.64 µM (active). Besides, the compound was classed as inactive in test [5].
For `NC(=O)c1cnc(-c2ccc(C3(N)CCC3)cc2)c(-c2ccccc2)c1`, the Potency entry in [1], in test [2], in test [3], in test [4] and in test [8] was “inactive” throughout. In addition, the call in test [5] was inactive. Also, the Potency in [6] is 6.62 µM (active); in test [7] it was 1.66 µM (active); in [10] it was 8.33 µM (active).
Take `CC(C)(C)c1cc(C(=O)O)c(NC(=O)Nc2ccc3[nH]ncc3c2)s1`: the Potency entry in test [1], in test [4], in [8], in test [7], in test [9] and in test [10] was “inactive” throughout. The Potency in test [2] is 16.9 µM (active); in [3], 1.06 µM (active). In test [5], the outcome was inactive.
For the compound `CCS(=O)(=O)N1CC(CC#N)(n2cc(-c3ncnc4[nH]ccc34)cn2)C1`, the Potency in [1] was 16.1 µM (active); in test [8], 16.6 µM (active); in test [9] it was 3.72 µM (active). For the same compound, the Potency result in test [2], in [3] and in test [4] was “inactive” each time. In addition, the compound was called inactive in test [5].
Consider `CNC1CCC(N(Cc2cccc(-c3ccncc3)c2)C(=O)c2sc3c(F)ccc(F)c3c2Cl)CC1` (stereo unspecified), for which the Potency entry in test [1], in [2], in test [3] and in [4] was “inactive” throughout. In test [5], the call was inactive. Moreover, the Potency in test [8] was 14.8 µM (active); in test [6] it was 16.6 µM (active); in [9], 23.5 µM (active); in test [10] it was 16.6 µM (active).
For the compound `COc1cc2c(cc1OC)CN(CCc1ccc(NC(=O)c3cc(OC)c(OC)cc3NC(=O)c3cnc4ccccc4c3)cc1)CC2`, the Potency result in [1], in test [2], in test [3], in test [4], in [8] and in test [7] was “inactive” each time. Moreover, the Potency result in [9] is “inactive”. In addition, in test [5], the result was inactive. For the same compound, the Potency in test [6] was 13.2 µM (active).
As to `CN(C[C@@H]1COCCO1)S(=O)(=O)Nc1ccc2ccc3ncc(-c4cnn(C)c4)cc3c(=O)c2c1`, the Potency entry in test [1], in [2], in test [3] and in test [4] was “inactive” throughout. In test [5], the compound was called inactive. The Potency was 13.2 µM (active) in test [8] and 2.96 µM (active) in test [7].
`COc1cc2ncnc(Nc3ccc(F)c(Cl)c3)c2cc1OCCCN1CCOCC1`: the Potency entry in test [1], in [2], in test [3] and in test [4] was “inactive” throughout. The result in [5] was inactive. Moreover, the Potency in [8] is 19.1 µM (active); in [6], 5.4 µM (active); in test [7], 6.05 µM (active); in test [9], 4.81 µM (active); in test [10], 48.1 µM (active).
As to `COc1ncc(-c2ccc3nccc(-c4ccnnc4)c3c2)cc1NS(=O)(=O)c1ccc(F)cc1F`, the Potency entry in test [1], in test [2], in test [3] and in test [4] was “inactive” each time. For the same compound, the compound was called inactive in test [5]. The figures for the Potency in test [8] and in test [9] were 0.0132 µM (active) and 0.0469 µM (active), respectively.
Turning to `CC(C)(C)NC(=O)Nc1cccc(Nc2ncc(F)c(NC(C)(C)CO)n2)c1`, the Potency entry in test [1], in test [2], in [3], in test [4], in [8] and in [7] was “inactive” each time. Further, in [5], the call was inactive. The Potency is 14.8 µM (active) in test [9] and 10.5 µM (active) in test [10].
On to `O=C(NC1CCOCC1)c1ccc(-c2cc(-c3cn[nH]c3-c3ccccn3)ccn2)cc1`, for which the Potency entry in [1], in [2], in test [3], in test [4], in [8] and in test [7] was “inactive” in each case. For the same compound, the outcome in test [5] was inactive.
`C=C1C(=O)[C@@]23C(CC[C@@H]1[C@H]2O)[C@@]12CO[C@]3(O)[C@@H](O)[C@@H]1C(C)(C)CC[C@@H]2O` (stereo partly specified): the Potency entry in test [1], in [2], in test [3] and in [4] was “inactive” in each case. In addition, the call in test [5] was inactive. The Potency in test [8] was 6.62 µM (active); in test [6], 3.72 µM (active); in [7], 2.96 µM (active); in test [9] it was 1.48 µM (active); in [10], 5.9 µM (active).
For `Cc1ccc(Nc2cc(-c3cccc(N4C(=O)c5ccccc5C4=O)c3)ncn2)cc1NS(C)(=O)=O`, the Potency result in test [1], in test [2], in test [3] and in [4] was “inactive” each time. In [5], the compound was classed as inactive. The Potency in test [6] is 14.8 µM (active); in test [7], 26.4 µM (active); in test [9], 18.7 µM (active).
On to `CN[C@@H](C)C(=O)N[C@H]1CN(C(=O)CC(C)C)CC[C@H]2CC[C@@H](C(=O)NC(c3ccccc3)c3ccccc3)N2C1=O`, for which the Potency result in test [1], in test [2], in test [3] and in test [4] was “inactive” each time. In addition, the call in test [5] was inactive. Further, the Potency in [7] was 16.6 µM (active); in [9] it was 2.96 µM (active).
With `O=c1[nH]cnc2c1ncn2[C@H]1CC[C@@H](CO)O1`, the Potency entry in test [1], in [2], in test [3], in [4], in test [8] and in [7] was “inactive” each time. The Potency entry in [9] and in [10] was “inactive” in each case. Moreover, in test [5], the call was inactive.
In the case of `COCCOC(=O)C1=C(C)NC2=C(C(=O)CC(c3ccccc3OC)C2)C1c1cccc(O)c1` (stereo unspecified), the Potency entry in [1], in test [2], in [3] and in [4] was “inactive” each time. Besides, the compound was classed as inactive in [5]. For the same compound, the Potency in test [8] is 14.8 µM (active); in test [6], 1.05 µM (active); in test [9], 11.8 µM (active).
